PglD inh – PglD (C. jejuni) enzyme inhibition | purified PglD enzyme, DTNB colorimetric CoA detection | inhibition, % at 12.5 µM | 360,000 tested, 0.098% active; in the data active means inhibition above about 16%, passing the limit was not always enough
ERp5 block – inhibitors of human ERp5; Q15084; ERp5 insulin aggregation, absorbance 650 nm, 90 min; inhibition, % at 9.99 µM; 350,000 tested, 0.05% active; AID 651711;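 active means mean replicate inhibition above about 25%, with every replicate also reaching it, limit read from the data, passing the limit was not always enough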
ALR inh – human ALR oxidase inhibition via reduced H2O2; purified ALR, DTT oxidation, H2O2 HRP-luminol luminescence; P55789; AID 485317; 290,000 tested, 3.8% active; inhibition, % (concentration not given with the values);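 active means mean replicate inhibition above about 79%, with every replicate also reaching it, limit read from the data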
PDI turbidity – blocks human protein disulfide isomerase activity; P07237; PDI insulin aggregation turbidity, A650, 90 min; inhibition, % at 10 µM; 350,000 tested, 0.052% active; AID 588391;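 active means mean inhibition across replicates of 30% or more, whatever share of single replicates reach that level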
Target sequence (P07237 whole entry, looked up): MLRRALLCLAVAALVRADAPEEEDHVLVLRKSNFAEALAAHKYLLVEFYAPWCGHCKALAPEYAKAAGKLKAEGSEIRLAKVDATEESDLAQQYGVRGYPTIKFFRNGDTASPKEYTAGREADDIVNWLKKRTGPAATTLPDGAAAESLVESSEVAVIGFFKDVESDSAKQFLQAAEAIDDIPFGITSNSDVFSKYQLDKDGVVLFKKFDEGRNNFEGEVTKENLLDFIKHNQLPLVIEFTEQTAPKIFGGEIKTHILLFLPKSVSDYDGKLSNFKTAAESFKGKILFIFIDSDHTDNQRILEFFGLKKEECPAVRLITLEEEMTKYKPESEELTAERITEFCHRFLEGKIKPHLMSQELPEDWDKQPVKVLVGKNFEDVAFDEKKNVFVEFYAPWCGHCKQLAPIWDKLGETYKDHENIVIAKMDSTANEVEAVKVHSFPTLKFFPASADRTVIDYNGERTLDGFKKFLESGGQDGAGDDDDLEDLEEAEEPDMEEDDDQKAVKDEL
ARNT-TACC3 inh – disruptors of human ARNT/TACC3 interaction; Q9Y6A5; AlphaScreen His-ARNT PAS-B/GST-TACC3 binding, luminescence; TACC3 fragment carries E629A point mutation; inhibition, % at 9.99 µM; 390,000 tested, 0.66% active; AID 623870;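 active means mean inhibition of replicates at least 50% and at least half of replicates each reaching 50%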;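 further: 0% = complete ARNT plus TACC3 wells and 100% = ARNT alone without TACC3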
NRP1-CendR mod – alters CendR peptide binding to human NRP-1 | O14786 | FAM-RPARPAR peptide binding to NRP-1, fluorescence polarization | inhibition, % at 25 µM | 360,000 tested, 0.85% active;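 active means inhibition or corrected inhibition above about 18%, plus a signal ratio from 0.5 to 1.5, limit read from the data, passing the limit was not always enough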
The depositor's hits bear a star; / = no result given; + = active, no number. The entries come from a sample that favours hits as a whole.

SMILES	PglD inh	ERp5 block	ALR inh	PDI turbidity	ARNT-TACC3 inh	NRP1-CendR mod
CCC(=O)N(C)C[C@H]1Oc2cc(C#CC3CCCC3)ccc2S(=O)(=O)N([C@@H](C)CO)C[C@@H]1C	-0.7	8.8	/	/	1.1	/
C=CCOc1c(Br)cc(CNn2c(C)n[nH]c2=S)cc1OCC	1.7	2.4	6.6	7.6	6.0	-6.4
C[C@@H]1CCCCO[C@@H](CN(C)Cc2ccc3c(c2)OCO3)[C@H](C)CN([C@@H](C)CO)C(=O)c2cc(NC(=O)c3ccccc3)ccc2O1	2.1	-1.8	/	/	-9.0	/
CCN(CC(=O)NCc1cccs1)S(=O)(=O)c1ccc(C(C)C)cc1	-1.5	/	/	1.0	-3.5	31.6*
COc1ccccc1Nc1ccc2c(O)cc(S(=O)(=O)O)cc2c1	-0.8	0.7	/	-3.7	+	71.0*
CN(C)c1ccc(NC(=O)CCN2CCN(c3ccccn3)CC2)cc1	-6.3	-2.0	99.0*	0.5	8.1	6.0
NC(=O)c1ccnc2c(O)cccc12	4.3	1.6	-1.5	2.7	72.9*	21.9
Cc1ccc2cc(CCl)c(Cl)nc2c1	1.0	-8.3	98.2*	0.4	4.8	-3.7
CC1=NN(C(N)=S)C(=O)C1N=Nc1c(C)cc(C)cc1C (stereo unspecified)	-2.6	/	-5.4	-0.6	12.4	-4.6
Cc1oc(-c2ccccc2Cl)nc1CS(=O)CC(=O)N1CCN(c2ccccc2)CC1 (stereo unspecified)	/	0.7	99.4*	3.9	-1.2	2.4
Cn1c(=O)c2c(ncn2Cc2ccc(Cl)cc2)n(C)c1=O	/	3.8	-2.9	-5.0	-12.5	7.8
CC(NC(=O)Cc1cccs1)C(c1cccs1)N1CCN(c2ccccc2)CC1 (stereo unspecified)	6.1	/	96.4*	-2.6	3.2	-13.9
CC(C)NC(=O)Nc1cccc2c1O[C@@H](CN(C)S(=O)(=O)c1ccc(F)cc1)[C@H](C)CN([C@H](C)CO)C2=O	1.2	2.9	/	/	-12.7	/
COc1ccc(N2CCN(CCCNC(=O)C3(S(=O)(=O)c4ccc(Cl)cc4)CC3)CC2)cc1	1.1	/	85.5*	-0.3	6.7	-3.7
COc1ccc(-c2nc(SCC(=O)Nc3nccs3)c(-c3ccc(Cl)cc3)[nH]2)cc1	-8.6	-1.5	36.9	/	2.9	-5.6
CO[C@H]1CN(C)C(=O)c2cc(NC(C)=O)ccc2OC[C@@H](C)N(CCc2ccccc2)C[C@@H]1C	0.6	14.9	/	/	3.2	/
COc1ccc(S(=O)(=O)N(C)C[C@H]2Oc3c(NS(=O)(=O)c4ccc(Cl)cc4)cccc3C(=O)N([C@H](C)CO)C[C@H]2C)cc1	-1.9	/	/	/	6.4	/
COc1ccc(N2CCN(C(=O)NCc3ccc(OC)c(OC)c3)CC2)cc1	1.7	-2.3	88.6*	11.8	-3.5	6.4
CN(C)/N=C/c1ccc(/C=N/NC(N)=S)o1	/	-6.0	98.9*	-1.5	14.8	-5.2
CN1OC[C@@H]2CN(Cc3ccccc3)[C@H](c3cccc(Oc4ccccc4)c3)C[C@@H]21	1.8	-1.4	/	5.3	4.5	25.1*
C=CCOC(=O)[C@H]1[C@@H]2C(=O)O[C@@H](c3ccccc3)[C@@H](c3ccccc3)N2[C@@H](c2ccc(OCCOC(=O)[C@H]3C[C@H]4C(=O)N[C@@H](Cc5ccccc5)C(=O)N4[C@H]3c3ccc(O)cc3)cc2)[C@]12C(=O)Nc1ccc(I)cc12	/	-0.3	/	/	/	/
CN(C)CC(=O)c1ccc(-c2ccccc2)cc1	0.7	/	61.8	16.8	1.2	0.4
C[C@@H]1CN([C@H](C)CO)C(=O)Cc2cc(NS(=O)(=O)c3ccccc3)ccc2O[C@@H]1CN(C)C(=O)Nc1ccc(C(F)(F)F)cc1	/	0.2	/	/	/	/
CCC(=O)c1ccc2c(c1)N(CCCN(C)C)c1ccccc1S2	-1.1	6.6	98.2*	2.6	8.2	7.0
COc1ccc([C@H]2Cc3cc(O)cc(O)c3C(=O)O2)cc1O	-1.1	3.3	67.8	4.0	13.8	-12.3
SMILES	PglD inh	ERp5 block	ALR inh	PDI turbidity	ARNT-TACC3 inh	NRP1-CendR mod
COc1cc(-c2cc(-c3ccc(O)cc3)nc(N)c2C#N)ccc1O	/	-17.2	96.7*	-10.9	16.3	-16.6
Cc1ccc(C2C(/C=C3/SC(=S)NC3=O)=C(c3cccs3)Oc3ccccc32)cc1 (stereo unspecified)	/	-0.1	98.9*	-2.4	11.2	-50.9
COc1ccccc1N(CC(=O)NC1CCCC1)C(=O)CCC(=O)Nc1ccccn1	0.1	3.0	/	6.1	-6.1	21.4*
CCCCCC(=O)Nc1ccc2ccccc2c1	/	/	/	-7.1	/	-5.9
CC(=O)N1CCCc2cc(S(=O)(=O)CCC(=O)Nc3cccc(C)c3C)ccc21	-1.7	3.5	-2.1	-11.2	0.6	21.9
O=C(c1ccccc1)c1ccccc1C(=O)N1CCN(Cc2ccccc2F)CC1	-2.3	-7.3	/	-5.9	-1.7	-0.4
CO[C@@H]1CN(C)C(=O)c2cc(NC(=O)C3CC3)ccc2OC[C@@H](C)N(Cc2ccc(F)cc2)C[C@H]1C	-0.9	2.2	/	/	-7.0	/
Cc1noc(C)c1S(=O)(=O)Nc1ccc2c(c1)C(=O)N([C@H](C)CO)C[C@@H](C)[C@@H](CN(C)S(=O)(=O)c1cn(C)cn1)OCCCC[C@H](C)O2	-1.5	2.2	/	/	-7.9	/
Cn1cc(SCC(=O)Nc2nccs2)c2ccccc21	-0.3	3.3	97.7*	/	4.2	8.0
Cc1cc(NC(=O)Nc2ccc(C)c(C)c2)no1	/	4.0	18.5	-1.4	-0.5	4.4
CC(C)(C)NC(=O)c1cccc(NC(=O)c2ccc3c(c2)C(=O)N(C(C)(C)C)C3=O)c1	-3.4	3.6	-1.4	-7.0	6.0	-6.4
C[C@H]1CN([C@@H](C)CO)C(=O)Cc2cc(NC(=O)Cn3cnnn3)ccc2O[C@H]1CN(C)S(=O)(=O)c1ccc(F)cc1	2.5	0.2	/	/	-0.9	/
Cn1c(=O)c2c(nc(Br)n2C/C=N/NC(N)=S)n(C)c1=O	0.5	4.8	4.1	-0.6	/	5.1
COc1cc(C=O)ccc1OCCCCOc1ccccc1[N+](=O)[O-]	/	-2.6	96.4*	-1.3	-3.9	7.3
C[C@@H]1CCCCO[C@H](CN(C)S(=O)(=O)c2ccccc2)[C@H](C)CN([C@H](C)CO)C(=O)c2cc(N(C)C)ccc2O1	2.4	1.4	/	/	23.6	/
CNC(=S)N(CCc1c(C)[nH]c2ccccc12)Cc1cccnc1	-3.7	-6.0	99.9*	11.5	4.6	5.4
Cc1ccc(S(=O)(=O)Nc2ccc(Nc3ccccc3)cc2)cc1	-2.4	-1.6	99.0*	1.0	2.0	-14.3
O=C(Cc1cccnc1)N1CC(=O)N2[C@H](CO)[C@H](c3ccc(C#CC4CCCCC4)cc3)[C@H]2C1	/	-0.3	/	/	/	/
C[C@@H]1CN([C@@H](C)CO)C(=O)Cc2cc(NC(=O)Nc3ccc(C(F)(F)F)cc3)ccc2O[C@H]1CN(C)S(=O)(=O)c1ccccc1	/	1.6	/	/	/	/
Cc1ccc(NCCC(=O)c2cccs2)cc1	11.5	0.2	98.6*	-1.9	10.8	-6.7
Cc1cc(NC(=O)c2ccco2)sc1C	-0.2	-5.5	98.3*	-3.9	2.0	5.0
CC(=O)c1ccc(NC(=O)/C(C#N)=C/c2ccncc2)cc1	-2.3	5.0	97.9*	0.0	2.6	-6.3

Source: PubChem BioAssay (several laboratories)
